Binding signal data for eight sequences are collected here from publication PMC11006913.

Residue numbers refer to the chain shown, from its start.

Holding throughout (assay): PBM; 200 nM protein, PBS
Common to all, as to settings: dsDNA, one strand shown

The target in assay [1] is T1, SIX6 (Homo sapiens, UniProt O95475 114-200, L167I).
T1 sequence: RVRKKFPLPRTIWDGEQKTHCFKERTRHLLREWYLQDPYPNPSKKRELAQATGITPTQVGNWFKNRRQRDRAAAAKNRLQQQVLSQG

Assay [2] deals with T2, SIX6 (Homo sapiens, UniProt O95475 114-200, L143V).
T2 sequence: T1 sequence with L30V, I54L

The target in assay [3] is T3, SIX6 (Homo sapiens, UniProt O95475 114-200, H141N).
T3 sequence: T1 sequence with H28N, I54L

Assay [4] concerns the target T4, SIX6 (Homo sapiens, UniProt O95475 114-200, T165P).
T4 sequence: T1 sequence with T52P, I54L

Assay [5] addresses T5, SIX6 (Homo sapiens, UniProt O95475 114-200, L167M).
T5 sequence: T1 sequence with I54M

For assay [6], the target named is T6, SIX6 (Homo sapiens, UniProt O95475 114-200, L143M).
T6 sequence: T1 sequence with L30M, I54L

Assay [7] deals with T7, SIX6 (Homo sapiens, UniProt O95475 114-200, L143I).
T7 sequence: T1 sequence with L30I, I54L

For assay [8], the target named is T8, SIX6 (Homo sapiens, UniProt O95475 114-200, T165G).
T8 sequence: T1 sequence with T52G, I54L

Assay [9] concerns the target T9, SIX6 (Homo sapiens, UniProt O95475 114-200, T139Q).
T9 sequence: T1 sequence with T26Q, I54L

In assay [10] the target is T10, SIX6 (Homo sapiens, UniProt O95475 114-200, T165A).
T10 sequence: T1 sequence with T52A, I54L

The target in assay [11] is T11, SIX6 (Homo sapiens, UniProt O95475 114-200, L167V).
T11 sequence: T1 sequence with I54V

Assay [12] has as its target T12, SIX6 (Homo sapiens, UniProt O95475 114-200).
T12 sequence: T1 sequence with I54L

Assay [13] concerns the target T13, SIX6 (Homo sapiens, UniProt O95475 114-200, T165I).
T13 sequence: T1 sequence with T52I, I54L

As to GCGTATCA, the binding signal in the assay with SIX6 [1] is 11.3 upbm affinity estimate (log intensity, higher = more binding, comparable within an allelic series); in the assay with SIX6 [2], 10.2 upbm affinity estimate (log intensity, higher = more binding, comparable within an allelic series); with SIX6 [3], 11.1 upbm affinity estimate (log intensity, higher = more binding, comparable within an allelic series); with SIX6 [4], 9.54 upbm affinity estimate (log intensity, higher = more binding, comparable within an allelic series); in the assay with SIX6 [5], 10.5 upbm affinity estimate (log intensity, higher = more binding, comparable within an allelic series); in the assay with SIX6 [6], 11.2 upbm affinity estimate (log intensity, higher = more binding, comparable within an allelic series). Also, the binding signal with SIX6 [7] is 10.3 upbm affinity estimate (log intensity, higher = more binding, comparable within an allelic series); with SIX6 [8], 11.3 upbm affinity estimate (log intensity, higher = more binding, comparable within an allelic series); in the assay with SIX6 [9] it was 11.2 upbm affinity estimate (log intensity, higher = more binding, comparable within an allelic series); with SIX6 [10] it was 11.3 upbm affinity estimate (log intensity, higher = more binding, comparable within an allelic series); in the assay with SIX6 [11] it was 10.9 upbm affinity estimate (log intensity, higher = more binding, comparable within an allelic series); in the assay with SIX6 [12] it was 11.1 upbm affinity estimate (log intensity, higher = more binding, comparable within an allelic series). The binding signal with SIX6 [13] is 11.1 upbm affinity estimate (log intensity, higher = more binding, comparable within an allelic series).
On to GATCGATA, for which the binding signal in the assay with SIX6 [1] is 11 upbm affinity estimate (log intensity, higher = more binding, comparable within an allelic series); in the assay with SIX6 [2] it was 10.3 upbm affinity estimate (log intensity, higher = more binding, comparable within an allelic series); in the assay with SIX6 [3] it was 11 upbm affinity estimate (log intensity, higher = more binding, comparable within an allelic series); with SIX6 [4] it was 9.87 upbm affinity estimate (log intensity, higher = more binding, comparable within an allelic series); with SIX6 [5], 10.5 upbm affinity estimate (log intensity, higher = more binding, comparable within an allelic series); with SIX6 [6], 10.8 upbm affinity estimate (log intensity, higher = more binding, comparable within an allelic series). Further, the binding signal is 10.4 upbm affinity estimate (log intensity, higher = more binding, comparable within an allelic series) with SIX6 [7]; 11 upbm affinity estimate (log intensity, higher = more binding, comparable within an allelic series) with SIX6 [8]; 11.2 upbm affinity estimate (log intensity, higher = more binding, comparable within an allelic series) with SIX6 [9]; 10.9 upbm affinity estimate (log intensity, higher = more binding, comparable within an allelic series) in the assay with SIX6 [10]; 10.8 upbm affinity estimate (log intensity, higher = more binding, comparable within an allelic series) with SIX6 [11]; 10.9 upbm affinity estimate (log intensity, higher = more binding, comparable within an allelic series) with SIX6 [12]. In the assay with SIX6 [13], the binding signal was 10.8 upbm affinity estimate (log intensity, higher = more binding, comparable within an allelic series).
For the sequence GGCGCCCA, the binding signal is 8.76 upbm affinity estimate (log intensity, higher = more binding, comparable within an allelic series) with SIX6 [1]; 8.78 upbm affinity estimate (log intensity, higher = more binding, comparable within an allelic series) with SIX6 [2]; 8.67 upbm affinity estimate (log intensity, higher = more binding, comparable within an allelic series) in the assay with SIX6 [3]; 8.95 upbm affinity estimate (log intensity, higher = more binding, comparable within an allelic series) with SIX6 [4]; 8.83 upbm affinity estimate (log intensity, higher = more binding, comparable within an allelic series) with SIX6 [5]; 8.75 upbm affinity estimate (log intensity, higher = more binding, comparable within an allelic series) with SIX6 [6]. For the same sequence, the binding signal with SIX6 [7] was 8.8 upbm affinity estimate (log intensity, higher = more binding, comparable within an allelic series); with SIX6 [8], 8.82 upbm affinity estimate (log intensity, higher = more binding, comparable within an allelic series); with SIX6 [9], 8.81 upbm affinity estimate (log intensity, higher = more binding, comparable within an allelic series); with SIX6 [10] it was 8.62 upbm affinity estimate (log intensity, higher = more binding, comparable within an allelic series); with SIX6 [11] it was 8.78 upbm affinity estimate (log intensity, higher = more binding, comparable within an allelic series); in the assay with SIX6 [12], 8.71 upbm affinity estimate (log intensity, higher = more binding, comparable within an allelic series). Moreover, in the assay with SIX6 [13], the binding signal was 8.73 upbm affinity estimate (log intensity, higher = more binding, comparable within an allelic series).
Regarding CGATACCA, the binding signal with SIX6 [1] was 10.8 upbm affinity estimate (log intensity, higher = more binding, comparable within an allelic series); in the assay with SIX6 [2], 10 upbm affinity estimate (log intensity, higher = more binding, comparable within an allelic series); with SIX6 [3] it was 10.8 upbm affinity estimate (log intensity, higher = more binding, comparable within an allelic series); with SIX6 [4], 9.44 upbm affinity estimate (log intensity, higher = more binding, comparable within an allelic series); with SIX6 [5], 10.3 upbm affinity estimate (log intensity, higher = more binding, comparable within an allelic series); with SIX6 [6] it was 10.7 upbm affinity estimate (log intensity, higher = more binding, comparable within an allelic series). Moreover, the binding signal with SIX6 [7] is 10.1 upbm affinity estimate (log intensity, higher = more binding, comparable within an allelic series); with SIX6 [8], 11 upbm affinity estimate (log intensity, higher = more binding, comparable within an allelic series); in the assay with SIX6 [9], 11.1 upbm affinity estimate (log intensity, higher = more binding, comparable within an allelic series); with SIX6 [10], 10.8 upbm affinity estimate (log intensity, higher = more binding, comparable within an allelic series); in the assay with SIX6 [11], 10.6 upbm affinity estimate (log intensity, higher = more binding, comparable within an allelic series); with SIX6 [12], 10.8 upbm affinity estimate (log intensity, higher = more binding, comparable within an allelic series). Moreover, the binding signal with SIX6 [13] is 10.6 upbm affinity estimate (log intensity, higher = more binding, comparable within an allelic series).
Take CAGGACCG: the binding signal in the assay with SIX6 [1] is 9.24 upbm affinity estimate (log intensity, higher = more binding, comparable within an allelic series); with SIX6 [2], 9.05 upbm affinity estimate (log intensity, higher = more binding, comparable within an allelic series); with SIX6 [3], 9.24 upbm affinity estimate (log intensity, higher = more binding, comparable within an allelic series); with SIX6 [4], 9.18 upbm affinity estimate (log intensity, higher = more binding, comparable within an allelic series); in the assay with SIX6 [5], 9.01 upbm affinity estimate (log intensity, higher = more binding, comparable within an allelic series); in the assay with SIX6 [6], 9.2 upbm affinity estimate (log intensity, higher = more binding, comparable within an allelic series). The binding signal with SIX6 [7] was 9.14 upbm affinity estimate (log intensity, higher = more binding, comparable within an allelic series); with SIX6 [8], 9.28 upbm affinity estimate (log intensity, higher = more binding, comparable within an allelic series); in the assay with SIX6 [9], 9.23 upbm affinity estimate (log intensity, higher = more binding, comparable within an allelic series); with SIX6 [10], 9.16 upbm affinity estimate (log intensity, higher = more binding, comparable within an allelic series); with SIX6 [11] it was 9.19 upbm affinity estimate (log intensity, higher = more binding, comparable within an allelic series); in the assay with SIX6 [12], 9.17 upbm affinity estimate (log intensity, higher = more binding, comparable within an allelic series). Also, the binding signal with SIX6 [13] is 9.13 upbm affinity estimate (log intensity, higher = more binding, comparable within an allelic series).
For the sequence ATGTATCA, the binding signal in the assay with SIX6 [1] is 11.4 upbm affinity estimate (log intensity, higher = more binding, comparable within an allelic series); in the assay with SIX6 [2] it was 10.6 upbm affinity estimate (log intensity, higher = more binding, comparable within an allelic series); with SIX6 [3] it was 11.5 upbm affinity estimate (log intensity, higher = more binding, comparable within an allelic series); in the assay with SIX6 [4] it was 10.1 upbm affinity estimate (log intensity, higher = more binding, comparable within an allelic series); with SIX6 [5], 11 upbm affinity estimate (log intensity, higher = more binding, comparable within an allelic series); with SIX6 [6], 11.2 upbm affinity estimate (log intensity, higher = more binding, comparable within an allelic series). Also, the binding signal with SIX6 [7] was 10.6 upbm affinity estimate (log intensity, higher = more binding, comparable within an allelic series); with SIX6 [8], 11.5 upbm affinity estimate (log intensity, higher = more binding, comparable within an allelic series); with SIX6 [9], 11.3 upbm affinity estimate (log intensity, higher = more binding, comparable within an allelic series); with SIX6 [10] it was 11.4 upbm affinity estimate (log intensity, higher = more binding, comparable within an allelic series); with SIX6 [11] it was 11.2 upbm affinity estimate (log intensity, higher = more binding, comparable within an allelic series); with SIX6 [12], 11.2 upbm affinity estimate (log intensity, higher = more binding, comparable within an allelic series). The binding signal with SIX6 [13] was 11.3 upbm affinity estimate (log intensity, higher = more binding, comparable within an allelic series).
Regarding GATCCGGA, the binding signal with SIX6 [1] was 10.4 upbm affinity estimate (log intensity, higher = more binding, comparable within an allelic series); in the assay with SIX6 [2] it was 9.71 upbm affinity estimate (log intensity, higher = more binding, comparable within an allelic series); with SIX6 [3] it was 10.2 upbm affinity estimate (log intensity, higher = more binding, comparable within an allelic series); with SIX6 [4] it was 9.25 upbm affinity estimate (log intensity, higher = more binding, comparable within an allelic series); with SIX6 [7], 9.87 upbm affinity estimate (log intensity, higher = more binding, comparable within an allelic series); with SIX6 [8], 10.4 upbm affinity estimate (log intensity, higher = more binding, comparable within an allelic series). For the same sequence, the binding signal with SIX6 [9] is 10.7 upbm affinity estimate (log intensity, higher = more binding, comparable within an allelic series); with SIX6 [10], 10.3 upbm affinity estimate (log intensity, higher = more binding, comparable within an allelic series); in the assay with SIX6 [11], 10.3 upbm affinity estimate (log intensity, higher = more binding, comparable within an allelic series); in the assay with SIX6 [12], 10.4 upbm affinity estimate (log intensity, higher = more binding, comparable within an allelic series); with SIX6 [13] it was 10.2 upbm affinity estimate (log intensity, higher = more binding, comparable within an allelic series).
In the case of ATATCCCC, the binding signal with SIX6 [1] is 10.9 upbm affinity estimate (log intensity, higher = more binding, comparable within an allelic series); with SIX6 [2] it was 10.3 upbm affinity estimate (log intensity, higher = more binding, comparable within an allelic series); with SIX6 [3], 10.9 upbm affinity estimate (log intensity, higher = more binding, comparable within an allelic series); with SIX6 [4], 9.7 upbm affinity estimate (log intensity, higher = more binding, comparable within an allelic series); with SIX6 [5] it was 10.9 upbm affinity estimate (log intensity, higher = more binding, comparable within an allelic series); with SIX6 [6], 10.9 upbm affinity estimate (log intensity, higher = more binding, comparable within an allelic series). For the same sequence, the binding signal with SIX6 [7] was 10.3 upbm affinity estimate (log intensity, higher = more binding, comparable within an allelic series); with SIX6 [8] it was 10.9 upbm affinity estimate (log intensity, higher = more binding, comparable within an allelic series); with SIX6 [9], 10.9 upbm affinity estimate (log intensity, higher = more binding, comparable within an allelic series); with SIX6 [10], 10.8 upbm affinity estimate (log intensity, higher = more binding, comparable within an allelic series); in the assay with SIX6 [11], 10.7 upbm affinity estimate (log intensity, higher = more binding, comparable within an allelic series); in the assay with SIX6 [12] it was 10.9 upbm affinity estimate (log intensity, higher = more binding, comparable within an allelic series). Further, the binding signal with SIX6 [13] was 10.9 upbm affinity estimate (log intensity, higher = more binding, comparable within an allelic series).
